The list is not random: actives were taken first. Their share in the collection is about 21%.
ELG1 repair inh = blocks ELG1-dependent DNA repair in HEK293T cells; HEK293T ELG1-luciferase reporter, luminescence, 16 h; DNA damage induced by 5-fluorouridine; AID 504467; 330,000 compounds, 2.3% hits; Potency, µM (series often up to 46.1 µM), for the others: at the highest dose activity change, negative = inhibition, most hits filed as inhibitors; note: potency is the fitted concentration of half-maximal effect; nearly all actives have a fitted effect of over 55% in size
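Step one: seed 2,000 cells per well. Step two: pin-transfer compound or DMSO alongside 5-fluorouridine. Step three: incubate 16 hr, 37 °C, 5% CO2. Step four: add ONE-Glo, wait 30 min, read luminescence.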
Gal4-VP16 FLuc = counter-screen for ROR gamma inhibitors: Gal4-VP16 reporter | Drosophila S2 Gal4-VP16 UAS-luciferase, luminescence, 20 h | Potency, µM (series often up to 53.6 µM), for the others: top-dose activity, negative = inhibition, actives largely listed as inhibitors | 310,000 compounds, 3.5% hits | AID 2546;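 note: Gal4-VP16 expression switched on by copper sulfate through the metallothionein promoter; potency is the fitted concentration of half-maximal effect; nearly all actives have a fitted effect of over 50% in size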
IL-1B inflam inh = inflammasome signaling inhibition, IL-1 beta readout; THP-1 LPS/ATP IL-1B secretion, AlphaLISA, 16 h; stronger effect = lower value; activity change, % at 57.5 µM; 360,000 compounds, 4.7% hits; in the data active = activity change below about -50%; inconclusive = mostly about -30% to -49%
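THP-1 cells pretreated 1 hr with compounds (up to 57.5 uM final), then stimulated with LPS (250 ng/mL final) plus ATP (1.25 mM final); secreted IL-1B measured by AlphaLISA after 16 hr, decreased signal indicating inhibition.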
DT40 TDP1 CPT = growth inhibition of DT40 Tdp1-/-;hTDP1 cells with camptothecin (screen for TDP1 inhibitors). chicken DT40 Tdp1-/-;hTDP1 cells + 20 nM CPT, ATP luminescence, 48 h. Potency, µM (series often up to 46.2 µM), without a hit: at the top dose activity change, negative = growth inhibition, actives largely listed as inhibitors. 420,000 compounds, 12% hits. AID 686979; note: potency is the fitted concentration of half-maximal effect; nearly all actives have a fitted effect of over 55% in size
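Cell growth measured by CellTiter-Glo luminescence after a minimum 48 h, 37 C compound exposure with 20 nM CPT in Tdp1-knockout DT40 cells stably expressing hTDP1, seeded 400/well; qHTS titration format.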
RORgamma inh = ROR gamma (mouse) transcription inhibition. P51450. Drosophila S2 Gal4-RORgamma UAS-luciferase reporter, 20 h. Potency, µM (titrated, usually from 53.6 µM), without a hit: at the top dose activity change, negative = inhibition, actives largely listed as inhibitors. 310,000 compounds, 5.4% hits. AID 2551; note: potency is the fitted concentration of half-maximal effect; nearly all actives have a fitted effect of over 60% in size
Target sequence (P51450 whole entry, looked up, the tested form may be a part): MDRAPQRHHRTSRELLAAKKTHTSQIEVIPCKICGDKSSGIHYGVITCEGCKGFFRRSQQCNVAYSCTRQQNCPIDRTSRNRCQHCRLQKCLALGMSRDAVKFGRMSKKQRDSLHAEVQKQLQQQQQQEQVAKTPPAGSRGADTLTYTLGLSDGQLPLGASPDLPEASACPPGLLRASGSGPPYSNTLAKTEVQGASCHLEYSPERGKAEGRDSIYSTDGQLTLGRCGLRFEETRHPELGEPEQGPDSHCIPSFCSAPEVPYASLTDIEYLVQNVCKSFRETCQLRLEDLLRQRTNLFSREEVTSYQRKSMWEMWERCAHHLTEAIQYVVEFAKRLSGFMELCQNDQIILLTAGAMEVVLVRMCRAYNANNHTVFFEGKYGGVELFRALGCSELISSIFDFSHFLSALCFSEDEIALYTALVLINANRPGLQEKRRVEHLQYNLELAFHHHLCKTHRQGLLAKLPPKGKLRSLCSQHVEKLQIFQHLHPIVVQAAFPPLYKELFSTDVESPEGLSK
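Stable Schneider cell line, Gal4 DNA-binding domain fused to ROR gamma, UAS-luciferase. Cmpd 1 hr RT → CuSO4 700 uM final → 20 hr RT → luciferase reagent 10 min → luminescence.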
DT40 TDP1 no CPT = qHTS for Inhibitors of human tyrosyl-DNA phosphodiesterase 1 (TDP1): qHTS in cells in absence of CPT; DT40 Tdp1-/- hTDP1 cells, no CPT, ATP luminescence, 48 h; 420,000 compounds, 15% hits; Potency, µM (highest dose often 46.2 µM), inactives show at the highest dose activity change, negative = growth inhibition, usual class: inhibitors; AID 686978, 2013; note: potency is the fitted concentration of half-maximal effect; nearly all actives have a fitted effect of over 55% in size
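Readout: luminescence from CellTiter-Glo after 30 min in the dark at RT. Cells: DT40 Tdp1-/- with stable hTDP1, 400/well. Exposure: compounds alone, ≥48 hr, 37 °C.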
* marks the source's active call; other numbers are inactive results; i = inactive; u = inconclusive; x = no result shown; [ ] = remark or other dose. Unless noted, calls come from the whole dose curve; as a rule, active = well fitted curve in the direction sought with a large enough effect; inconclusive = small, poorly fitted or top-dose-only effect, or another doubt; inactive = no such curve, though single readings can be large; an effect the other way counts as inactive or inconclusive. % is set by controls: 0 for no effect and ±100 for the full control effect.

SMILES	ELG1 repair inh	Gal4-VP16 FLuc	IL-1B inflam inh	DT40 TDP1 CPT	RORgamma inh	DT40 TDP1 no CPT
O=C(COc1ccc(Br)cc1Br)NC(=S)N1CCCc2ccccc21	u	6%	27	0%	2%	-4%
CC1Cc2ccccc2N1C(=O)C1CCCN(S(=O)(=O)c2cccc3nsnc23)C1 (stereo not given)	u	-21%	-13	u	-20%	15µM*
COc1cccc(/C=N/NC(=O)CCn2c3ccccc3c3ccccc32)c1	-3%	-21%	0	u	1%	-5%
CCCn1c(CN2CCN(C(=O)OCC)CC2)nc2c1c(=O)n(C)c(=O)n2C	6%	-6%	40	8.2µM*	u	5.2µM*
CC1=C(C(=O)N(C)C)CC(CC(=O)NC(c2ccccc2)c2ccccc2)C(=O)N1Cc1ccc(F)cc1 (stereo not given)	x	x	23	u	x	18µM*
CC(C)CN(C(=O)COc1ccc(C(C)(C)C)cc1)C1CCS(=O)(=O)C1 (stereo not given)	1%	x	12	-29%	x	23µM*
CCC(C)C(NC(=O)c1ccccc1NC(=O)c1ccco1)C(=O)NNC(=O)c1ccc(OC)cc1 (stereo not given)	-30%	-15%	-28	u	u	-14%
CCN(CC)c1ccc(S(=O)(=O)N2CCOCC2)cc1NC(=O)CN1CCc2ccccc2C1	u	-17%[10 µM]	-110*	4.6µM*	3.2µM*	7.3µM*
COC(=O)Cc1c(C(=O)OC)nnn1-c1ccc(OC(F)(F)F)cc1	-13%	-18%	31	-10%	13%	-11%
CCn1c(=O)c2c(n3cnnc13)-c1ccccc1CC21CCCCC1	-14%	-3%	3	13µM*	27%[10 µM]	u
COc1ccc(/C=N/NC(=O)c2nc(Cl)c(Cl)c(N)c2Cl)cc1COc1ccc(F)cc1F	-8%	-26%	61	u	u	u
Cc1ccc(CN2CCN(/N=C\C(Br)=C\c3ccccc3)CC2)cc1	11%	u	-78*	2.6µM*	38%	8.2µM*
N#C/C(=C\c1ccc(C(=O)O)cc1)c1ccccn1	9%	u	0	5%	-10%	-13%
O=C(Nc1cccc(Cl)c1)c1csc([C@@H]2O[C@H](CO)[C@H](O)[C@H](O)[C@H]2O)n1	x	x	12	0%	x	5%
CCN1CCc2c(sc(NC(=O)c3ccc(S(=O)(=O)N4CCOCC4)cc3)c2C(=O)OC)C1	-14%	-10%	-5	8.2µM*	9%	u
CCN(CC)S(=O)(=O)c1ccc(N/N=C(\C)c2ccc(OC)cc2O)nc1	-30%	2.5µM*	243	3.3µM*	0.71µM*	29µM*
O=C1CC(N2CCC(O)CC2)C(=O)N1c1ccc(Br)cc1 (stereo not given)	2%	-15%	0	u	-8%	u
COC(=O)C/C=C\[C@@H](C)[C@@H](/C=N\O[C@@H](C)CN1CCCc2nc(C)c(C)cc21)NS(=O)(=O)c1ccc(C)cc1	x	-1%[10 µM]	x	x	2%[10 µM]	x
Nc1ccc(-c2nc3ccc(N)cc3s2)cc1	u	7.9µM*	-80*	-12%	u	u
COc1cc(NCCCNC(C)C)c2nccc(C)c2c1	x	x	-11	u	x	u
CCC(=O)c1ccc(OCCSc2ncccn2)cc1	u	-6%	-6	u	11µM*	18µM*
S=C(SSC(=S)N1CCOCC1)N1CCOCC1	x	x	17	0.046µM*	x	0.026µM*
Cc1ccc(Cl)cc1N1CCN(C(=O)c2ccc3c(c2)N(Cc2ccccc2F)C(=O)c2ccccc2S3(=O)=O)CC1	x	x	x	-18%	x	u
COc1ccc2c(c1)C=C(CN1CCN(Cc3ccccc3C)C(CCO)C1)CO2 (stereo not given)	5%	-5%	u	-21%	18%	u
COc1ccc2nc3oc(C(=O)N(C)c4ccc(Cl)cc4)cc3cc2c1	x	x	x	-22%	x	u
SMILES	ELG1 repair inh	Gal4-VP16 FLuc	IL-1B inflam inh	DT40 TDP1 CPT	RORgamma inh	DT40 TDP1 no CPT
O=C(CSCC(=O)N1CCCCC1)Nc1nc(-c2ccccc2)c(-c2ccccc2)s1	7%	0%	22	18µM*	2%	16µM*
CC1(C(=O)NS(=O)(=O)c2ccccc2OC(F)(F)F)CCN1C(=O)Cc1ccccc1 (stereo not given)	x	x	0	1%	x	-10%
CSc1ccccc1NC(=O)CSc1nnc(CNC(=O)c2ccccc2F)n1C	-1%	5%	28	1%	0%	-7%
COc1ccc(CCNC(=O)c2c(C)oc3ncn(CC(C)C)c(=O)c23)c(OC)c1	x	x	x	16µM*	x	16µM*
CCNc1nc(NCC)nc(ON=C(C)C)n1	-16%	-5%	x	x	u	x
COc1ccc(CCNc2oc(-c3ccccc3OC)nc2C#N)cc1OC	-23%	-4%	-11	u	10%	18µM*
O=C(Cc1ccccc1)NCC(=O)N1CCN(c2ccccc2)CC1	u	0%	i	-7%	-10%	7%
COc1ccc(-c2cc3c(=O)n(CC(=O)NCCCN4CCN(Cc5ccccc5)CC4)ncn3n2)cc1	u	-9%	16	9.2µM*	-16%	5.2µM*
O=C(O)CCCN1C(=O)C2C3CCC(C3)C2C1=O (stereo not given)	x	x	23	u	x	1%
CNC(=O)C1=C(C)Nc2nc3ccccc3n2C1c1ccc(F)cc1 (stereo not given)	-2%	-15%	9	-14%	2%	u
O=C(CCC1CCCCC1=O)c1ccccc1 (stereo not given)	u	1%	-5	-3%	-4%	-1%
Cc1ccc(S(=O)(=O)N2CCCCC2)cc1C(=O)NCCc1ccccc1	-3%	u	-13	-7%	18%	u
O=C(COc1ccc(Cl)cc1)N1CCN(C(=O)c2ccccc2F)CC1	-27%	-12%	-16	2%	17%	-2%
S=C(Nc1ccccc1)N1CCn2cccc2C1c1cccnc1 (stereo not given)	-1%	4%	-21	1%	u	-6%
COc1ccc(-c2ccc(CN3C(C(C)C)C(=O)N(Cc4cn(CCC5OCCO5)nn4)CCS3(=O)=O)cc2)cc1 (stereo not given)	x	x	13	9.2µM*	x	8.2µM*
Cc1ccc(NC(=O)C2CCCN2C(=O)OCc2ccccc2)c(O)c1 (stereo not given)	-1%	21%	3	-11%	20%	-9%
Cc1ccc(C(=O)Nc2cccc(Oc3ccccc3)c2)o1	u	6%	-26	18µM*	23%	u
COc1ccc(-c2c(C)n([O-])c3c([n+]2=O)CCCCC3)cc1OC	3%	-7%	-8	18%	0%	-10%
